# Laboratory results published in the supplement of paper PMC10849652.
# Of roughly 8,800 targets only a part is listed; those with a hit were picked by preference. About 0.5% of all pairs of compound and target were hits. Values without a mark were called inactive.
# Compound: C[C@H](C1=CC=C(C=C1)C(=O)NC2=C3C=CNC3=NC=C2)N
# Assay: log2 fold change, soluble protein after heating vs DMSO (PISA); higher = thermal stabilisation; K562 lysate, 10 uM; active = over 0.2 and 3.5 SD of the protein, either way, in both replicates (recomputed)
# Summary of the method: (§1)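 Soluble protein was defined as the supernatant remaining after 21,000xg for 90 min, following pooling of heated aliquots and adjustment to 0.5% NP-40 at 4°C. Before that, crude K562 extract at 1 mg/mL protein in PBS pH 7.4 with 1 mM MgCl2 was treated with 10 μM compound for 30 min and heated for 3 min across 48°C-58°C. Quantification used TMTpro 16plex LC-MS/MS with channel sums equalised, and values are log-two fold changes in thermal stability relative to solvent controls from duplicates.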
# Sequence of UniProt Q9UBD5 (Q9UBD5 whole entry, looked up): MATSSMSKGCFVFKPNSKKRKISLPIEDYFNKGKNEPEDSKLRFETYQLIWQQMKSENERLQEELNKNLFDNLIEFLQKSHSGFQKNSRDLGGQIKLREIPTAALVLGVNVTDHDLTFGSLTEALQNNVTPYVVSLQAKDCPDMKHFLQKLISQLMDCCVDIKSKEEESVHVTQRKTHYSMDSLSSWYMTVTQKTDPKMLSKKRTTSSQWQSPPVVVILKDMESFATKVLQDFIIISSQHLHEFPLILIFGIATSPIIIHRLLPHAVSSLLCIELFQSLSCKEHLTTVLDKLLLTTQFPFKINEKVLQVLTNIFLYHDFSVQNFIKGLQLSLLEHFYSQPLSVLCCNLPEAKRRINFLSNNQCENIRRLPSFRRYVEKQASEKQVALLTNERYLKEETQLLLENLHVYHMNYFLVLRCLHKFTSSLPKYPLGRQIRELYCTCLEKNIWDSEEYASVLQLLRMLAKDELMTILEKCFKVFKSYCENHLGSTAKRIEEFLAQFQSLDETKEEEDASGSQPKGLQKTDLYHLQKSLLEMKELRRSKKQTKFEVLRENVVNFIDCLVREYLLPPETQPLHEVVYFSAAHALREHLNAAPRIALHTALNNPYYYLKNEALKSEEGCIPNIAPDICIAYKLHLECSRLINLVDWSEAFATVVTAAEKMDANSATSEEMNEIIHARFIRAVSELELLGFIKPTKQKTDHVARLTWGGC
# Sequence of UniProt O75376 (O75376 whole entry, looked up): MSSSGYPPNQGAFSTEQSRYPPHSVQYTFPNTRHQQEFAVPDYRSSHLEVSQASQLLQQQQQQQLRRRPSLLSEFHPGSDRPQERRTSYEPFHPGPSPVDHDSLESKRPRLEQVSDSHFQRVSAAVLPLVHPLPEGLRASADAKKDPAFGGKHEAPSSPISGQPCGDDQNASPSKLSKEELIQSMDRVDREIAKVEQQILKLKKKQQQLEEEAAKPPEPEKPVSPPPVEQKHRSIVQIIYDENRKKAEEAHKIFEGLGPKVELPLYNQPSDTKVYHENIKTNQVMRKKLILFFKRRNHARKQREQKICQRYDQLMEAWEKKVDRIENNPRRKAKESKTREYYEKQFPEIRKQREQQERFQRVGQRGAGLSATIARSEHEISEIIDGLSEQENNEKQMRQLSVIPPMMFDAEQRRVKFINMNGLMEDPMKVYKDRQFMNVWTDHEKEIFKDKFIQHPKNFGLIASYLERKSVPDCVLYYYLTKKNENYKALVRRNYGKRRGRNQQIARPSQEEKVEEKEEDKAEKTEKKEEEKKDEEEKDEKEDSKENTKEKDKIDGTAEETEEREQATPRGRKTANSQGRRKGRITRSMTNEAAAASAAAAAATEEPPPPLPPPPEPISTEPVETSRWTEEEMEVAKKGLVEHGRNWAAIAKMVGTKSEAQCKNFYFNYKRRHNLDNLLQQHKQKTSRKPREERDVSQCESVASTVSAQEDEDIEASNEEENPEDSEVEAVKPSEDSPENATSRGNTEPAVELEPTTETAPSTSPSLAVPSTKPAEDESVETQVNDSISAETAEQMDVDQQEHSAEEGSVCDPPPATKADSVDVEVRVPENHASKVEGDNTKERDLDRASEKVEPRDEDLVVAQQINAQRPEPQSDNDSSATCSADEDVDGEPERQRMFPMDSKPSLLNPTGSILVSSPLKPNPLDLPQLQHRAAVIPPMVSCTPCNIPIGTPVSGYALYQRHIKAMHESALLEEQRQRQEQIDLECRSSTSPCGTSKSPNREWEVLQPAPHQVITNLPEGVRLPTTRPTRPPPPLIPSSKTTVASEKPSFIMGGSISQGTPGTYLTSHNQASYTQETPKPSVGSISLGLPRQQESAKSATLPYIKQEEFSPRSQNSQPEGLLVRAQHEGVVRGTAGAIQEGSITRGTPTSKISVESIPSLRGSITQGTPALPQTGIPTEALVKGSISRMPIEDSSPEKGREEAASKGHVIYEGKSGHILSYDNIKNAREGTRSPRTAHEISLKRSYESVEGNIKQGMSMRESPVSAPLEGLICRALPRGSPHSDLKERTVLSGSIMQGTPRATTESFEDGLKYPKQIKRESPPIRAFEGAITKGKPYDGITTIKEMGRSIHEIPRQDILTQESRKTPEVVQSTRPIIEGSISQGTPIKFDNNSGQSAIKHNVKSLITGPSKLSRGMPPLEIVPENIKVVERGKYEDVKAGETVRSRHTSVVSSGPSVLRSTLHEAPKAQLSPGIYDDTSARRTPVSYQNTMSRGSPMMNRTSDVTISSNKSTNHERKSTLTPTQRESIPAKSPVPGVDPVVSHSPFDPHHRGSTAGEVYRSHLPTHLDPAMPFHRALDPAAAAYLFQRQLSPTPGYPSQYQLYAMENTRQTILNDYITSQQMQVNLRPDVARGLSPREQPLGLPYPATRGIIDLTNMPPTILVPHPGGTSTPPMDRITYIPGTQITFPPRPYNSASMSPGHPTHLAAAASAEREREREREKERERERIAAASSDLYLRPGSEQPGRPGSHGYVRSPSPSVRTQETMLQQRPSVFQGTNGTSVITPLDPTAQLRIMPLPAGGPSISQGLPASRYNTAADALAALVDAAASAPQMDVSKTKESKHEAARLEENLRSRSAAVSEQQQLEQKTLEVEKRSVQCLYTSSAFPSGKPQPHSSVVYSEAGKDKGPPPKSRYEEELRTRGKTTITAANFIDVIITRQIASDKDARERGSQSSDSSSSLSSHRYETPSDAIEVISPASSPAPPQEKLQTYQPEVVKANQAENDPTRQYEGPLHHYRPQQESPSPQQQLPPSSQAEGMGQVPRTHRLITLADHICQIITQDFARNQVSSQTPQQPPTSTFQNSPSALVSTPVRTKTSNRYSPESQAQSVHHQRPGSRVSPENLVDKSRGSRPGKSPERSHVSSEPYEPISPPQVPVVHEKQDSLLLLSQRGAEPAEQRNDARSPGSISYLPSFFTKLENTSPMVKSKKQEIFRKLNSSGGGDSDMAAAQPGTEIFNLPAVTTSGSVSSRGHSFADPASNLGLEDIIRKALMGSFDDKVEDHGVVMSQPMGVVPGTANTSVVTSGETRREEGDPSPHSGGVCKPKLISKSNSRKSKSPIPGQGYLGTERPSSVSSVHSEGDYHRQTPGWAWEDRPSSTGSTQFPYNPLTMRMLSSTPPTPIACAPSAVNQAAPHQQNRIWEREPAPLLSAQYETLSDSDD
# Sequence of UniProt Q9H857 (Q9H857 whole entry, looked up): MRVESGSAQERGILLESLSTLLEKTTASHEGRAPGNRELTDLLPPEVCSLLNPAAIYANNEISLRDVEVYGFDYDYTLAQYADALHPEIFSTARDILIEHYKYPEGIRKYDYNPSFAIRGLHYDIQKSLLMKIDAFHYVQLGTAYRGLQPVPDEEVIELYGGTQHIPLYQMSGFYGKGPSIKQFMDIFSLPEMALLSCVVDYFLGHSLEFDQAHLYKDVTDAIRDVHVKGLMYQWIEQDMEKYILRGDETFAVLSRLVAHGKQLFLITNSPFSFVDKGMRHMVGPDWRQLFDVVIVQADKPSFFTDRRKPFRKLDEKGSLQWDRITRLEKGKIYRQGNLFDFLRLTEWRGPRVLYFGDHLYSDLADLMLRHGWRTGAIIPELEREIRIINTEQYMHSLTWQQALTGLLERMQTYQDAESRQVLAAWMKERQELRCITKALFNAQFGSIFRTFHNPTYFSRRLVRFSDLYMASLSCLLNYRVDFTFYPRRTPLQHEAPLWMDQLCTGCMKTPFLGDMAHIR
# Sequence of UniProt Q8NC60 (Q8NC60 whole entry, looked up): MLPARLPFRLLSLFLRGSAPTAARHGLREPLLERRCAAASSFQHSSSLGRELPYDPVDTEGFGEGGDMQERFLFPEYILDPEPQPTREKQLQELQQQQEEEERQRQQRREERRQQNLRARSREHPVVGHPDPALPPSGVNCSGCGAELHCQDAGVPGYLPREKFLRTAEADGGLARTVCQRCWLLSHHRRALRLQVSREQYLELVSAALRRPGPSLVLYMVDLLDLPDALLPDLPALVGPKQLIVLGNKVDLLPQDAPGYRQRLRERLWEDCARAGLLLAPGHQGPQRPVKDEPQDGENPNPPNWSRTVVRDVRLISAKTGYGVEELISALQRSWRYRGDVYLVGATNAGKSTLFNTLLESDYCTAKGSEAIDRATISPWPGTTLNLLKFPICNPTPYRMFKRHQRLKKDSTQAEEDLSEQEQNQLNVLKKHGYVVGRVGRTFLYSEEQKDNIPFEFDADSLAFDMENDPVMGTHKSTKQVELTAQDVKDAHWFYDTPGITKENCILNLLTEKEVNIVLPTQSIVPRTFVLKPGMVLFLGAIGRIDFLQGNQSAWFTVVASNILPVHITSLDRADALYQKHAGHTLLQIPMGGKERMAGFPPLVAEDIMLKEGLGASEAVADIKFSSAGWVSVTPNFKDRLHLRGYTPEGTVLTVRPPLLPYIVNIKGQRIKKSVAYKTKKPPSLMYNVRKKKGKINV
# Sequence of UniProt Q15843 (Q15843 whole entry, looked up): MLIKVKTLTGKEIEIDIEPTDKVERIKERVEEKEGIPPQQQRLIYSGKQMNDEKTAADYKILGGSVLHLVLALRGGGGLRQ
# Sequence of UniProt Q8TDX7 (Q8TDX7 whole entry, looked up): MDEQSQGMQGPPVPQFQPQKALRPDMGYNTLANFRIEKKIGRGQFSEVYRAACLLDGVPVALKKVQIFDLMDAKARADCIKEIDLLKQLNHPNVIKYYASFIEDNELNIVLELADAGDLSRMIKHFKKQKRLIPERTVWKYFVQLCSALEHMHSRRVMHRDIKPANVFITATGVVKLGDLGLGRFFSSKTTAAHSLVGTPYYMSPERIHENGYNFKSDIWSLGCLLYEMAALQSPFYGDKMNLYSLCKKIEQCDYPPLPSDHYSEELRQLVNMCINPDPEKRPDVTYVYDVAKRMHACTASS
# Sequence of UniProt P03886 (P03886 whole entry, looked up): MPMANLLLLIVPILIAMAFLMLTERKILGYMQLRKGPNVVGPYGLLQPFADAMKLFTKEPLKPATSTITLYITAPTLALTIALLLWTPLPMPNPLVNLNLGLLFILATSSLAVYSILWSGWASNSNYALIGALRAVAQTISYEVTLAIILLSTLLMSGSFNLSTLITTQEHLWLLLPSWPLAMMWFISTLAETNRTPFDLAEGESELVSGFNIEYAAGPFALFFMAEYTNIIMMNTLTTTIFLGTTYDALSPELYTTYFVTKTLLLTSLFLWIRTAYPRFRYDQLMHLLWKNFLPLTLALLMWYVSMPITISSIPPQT
row,Target,log2 fold change
1,NTPCR (UniProt Q9BSD7),0.031
2,MTHFD1L (UniProt B7ZM99),0.017
3,NOA1 (UniProt Q8NC60),-0.282
4,NT5DC2 isoform 2 (UniProt Q9H857),-0.018
5,OTUD7B (UniProt Q6GQQ9),0.006
6,NADK2 (UniProt Q4G0N4),-0.04
7,NTMT1 (UniProt Q9BV86),0.079
8,OSGEP (UniProt Q9NPF4),-0.07
9,NDUFA4 (UniProt O00483),0.009
10,NUB1 (UniProt Q9Y5A7),0.009
11,NFATC2 (UniProt Q13469),0.085
12,ORC2 (UniProt Q13416),0.063
13,NELFCD (UniProt Q8IXH7),0.074
14,NMRAL1 (UniProt Q9HBL8),0.695 (active)
15,PAIP2 (UniProt Q9BPZ3),-0.008
16,NCAPD2 (UniProt Q15021),-0.003
17,NEDD8 (UniProt Q15843),0.19
18,NFIC (UniProt P08651),-0.361

row,Target,log2 fold change
1,NELFA (UniProt Q9H3P2),0.06
2,NLRP2 (UniProt Q9NX02),0.091
3,OSBPL6 isoform 5 (UniProt Q9BZF3),-0.003
4,MTCH2 (UniProt Q9Y6C9),-0.144
5,NAA38 isoform 2 (UniProt Q9BRA0),-0.382 (active)
6,NAP1L5 (UniProt Q96NT1),0.616 (active)
7,MT-ND1 (UniProt P03886),-0.342 (active)
8,NFATC2IP (UniProt Q8NCF5),0.059
9,MYCBP (UniProt Q99417),-0.498 (active)
10,NIT2 (UniProt Q9NQR4),-0.008
11,NEBL (UniProt O76041),0.106
12,NFKBIB (UniProt Q15653),-0.36 (active)
13,NEK7 (UniProt Q8TDX7),-0.062
14,NCOR1 (UniProt O75376),0.031
15,ORC3 isoform 2 (UniProt Q9UBD5),-0.008
16,NCK1 (UniProt P16333),0.065
17,NFATC1 (UniProt O95644),-0.136

# Compound: C[C@H](Nc1ncnc2nc[nH]c12)c1cc2cccc(Cl)c2c(=O)n1-c1ccccc1 [duvelisib]
# Assay: as above
# Summary of the method: as §1
row,Target,log2 fold change
1,NTPCR (UniProt Q9BSD7),-0.003
2,MTHFD1L (UniProt B7ZM99),0.026
3,NOA1 (UniProt Q8NC60),0.014
4,NT5DC2 isoform 2 (UniProt Q9H857),-0.01
5,OTUD7B (UniProt Q6GQQ9),-0.041
6,NADK2 (UniProt Q4G0N4),0.03
7,NTMT1 (UniProt Q9BV86),-0.026
8,OSGEP (UniProt Q9NPF4),-0.037
9,NDUFA4 (UniProt O00483),0.059
10,NUB1 (UniProt Q9Y5A7),-0.004
11,NFATC2 (UniProt Q13469),-0.017
12,ORC2 (UniProt Q13416),-0.068
13,NELFCD (UniProt Q8IXH7),0.017
14,NMRAL1 (UniProt Q9HBL8),0.08
15,PAIP2 (UniProt Q9BPZ3),-0.04
16,NCAPD2 (UniProt Q15021),0.014
17,NEDD8 (UniProt Q15843),0.019
18,NFIC (UniProt P08651),-0.002

row,Target,log2 fold change
1,NELFA (UniProt Q9H3P2),-0.018
2,NLRP2 (UniProt Q9NX02),0.005
3,OSBPL6 isoform 5 (UniProt Q9BZF3),-0.003
4,MTCH2 (UniProt Q9Y6C9),-0.011
5,NAA38 isoform 2 (UniProt Q9BRA0),-0.016
6,NAP1L5 (UniProt Q96NT1),0.099
7,MT-ND1 (UniProt P03886),-0.052
8,NFATC2IP (UniProt Q8NCF5),-0.067
9,MYCBP (UniProt Q99417),0.02
10,NIT2 (UniProt Q9NQR4),0.011
11,NEBL (UniProt O76041),0.023
12,NFKBIB (UniProt Q15653),0.004
13,NEK7 (UniProt Q8TDX7),-0.026
14,NCOR1 (UniProt O75376),-0.022
15,ORC3 isoform 2 (UniProt Q9UBD5),-0.025
16,NCK1 (UniProt P16333),0.014
17,NFATC1 (UniProt O95644),0.007
